Reference: publication PMC12136788
Numbering of substitutions follows the chain as printed. Whole data set: some 24,000 sequences, median “enrichment r” near 0.99, cut for the highest 2% near 3.7. This is one part of a sample in which the highest values are shown more often than they occur.

T1: UNK ZnF1-3 (human, UniProt Q9C0B0 31-174)
T1 sequence: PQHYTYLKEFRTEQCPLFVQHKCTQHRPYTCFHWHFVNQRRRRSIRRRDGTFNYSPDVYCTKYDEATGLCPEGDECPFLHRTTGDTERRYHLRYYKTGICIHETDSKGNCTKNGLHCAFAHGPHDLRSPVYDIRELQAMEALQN

B1: 134340332_134340452_1702_CDS_ENSG00000130723_ENST00000357304|human|control|control (ssRNA)
RNA: GGGAGUUCUACAGUCCGACGAUCAGGGCCGUUUUCCUGGGGAGAUGCCUUCUCAGCACUUGGAGACCAGGGCACUUCCUUCUCUGCCUGCUUCCGGGCCUCACCUGCCUUUCGUGCCUGCUUACACUUCUGGUCCAGCUGCUUCAACAGAGGAUUGAGCAUCA
B2: 79156280_79159801_5654_CDS_ENSMUSG00000039414_ENSMUST00000097281|mouse|control|control (ssRNA)
RNA: GGGAGUUCUACAGUCCGACGAUCACUGCUGGCAGACCACAGGAAGAGCGCAAUGGCUGUGAGUGUGCUCACUUCGUCAGGUGCGGGCAUACAGUCAUCUGGUUGAGAAUAUUCCAGGAUGCAGGCAAGGGUGCUCCGGAUUAGCAACAGAGGAUUGAGCAUCA
B3: chr10:40656395:40656396:+_ENSMUSG00000019831_ENSMUST00000105509|mus_mus|FALSE|FALSE (ssRNA)
RNA: GGGAGUUCUACAGUCCGACGAUCUUGUGAUGGAGGAGAUGGAGGCAUUAAUGGAGCAUGGGGACCCGGGGCAGUAGAUGGUGCUGGAUGGAGCCCAGAGGGAGGAUGAGCAAGAGCUGCAACUGCGACAGGAGAUGAUGGCCGCAACAGAGGAUUGAGCAUCA
B4: chr4:144460044:144460045:+_ENSG00000153147_ENST00000283131|hu_mus|hu_hu_hu_mus_False|8_68 (ssRNA)
RNA: GGGAGUUCUACAGUCCGACGAUCACGGUCCAUAGCCUGAAGAUCAACUUGCGGAUUCCAAUCUGAGUCAUACAAAAUGACUACAUCAGCAGUUGCAAGAUUGAUGCCCAGACCACCAGCACGUGUGCUUAACAUGAAUACAAACAACAGAGGAUUGAGCAUCA
B5: chr22:19452774:19452775:-_ENSG00000070010_ENST00000399523|hu_hu|hu_hu_hu_mus_False|58_88 (ssRNA)
RNA: GGGAGUUCUACAGUCCGACGAUCCUUCUCAUUGUAGUUGAUAGCAAUCACAUCCCCAGUCGUCAGACAGGCGAAGUUCCUAAGUGCAUUUUCUAAUACCGCUUUAGGGUUGGUAAUAUCCAGGAAGUCUGGGCUCUGAGGCUGCAACAGAGGAUUGAGCAUCA
B6: 91655523_91655643_1000_CDS_ENSMUSG00000022961_ENSMUST00000114036|mouse|control|control (ssRNA)
RNA: GGGAGUUCUACAGUCCGACGAUCCUCCGAUGGUGCUUCUACAGGCUGCUCUGGCAAUCUUUGCACGUCAGUUGUAGAUGACUCUGGAAAAUCCAUUGUUGAUGGGCUUGGUUCAGGGUGCACCUCAGUAGGUGUCUCUGACACCAACAGAGGAUUGAGCAUCA
B7: chr16:2011185:2011186:+_ENSG00000140990_ENST00000268668|hu_hu|motif|central (ssRNA)
RNA: GGGAGUUCUACAGUCCGACGAUCCACGCGGCGGUACUGCCGGUGGUAGUAGUAAUACCUGUUCUUUGCGUGCUGCCGCUCGGUAAAUUCUCUCACGAGGGUCACGGGUCGGUCCACGAUGAGGUCGAACGCUUUCAUCAUGUACAACAGAGGAUUGAGCAUCA
B8: chr10:75542919:75542920:+_ENSG00000172586_ENST00000372833|hu_mus|FALSE|FALSE (ssRNA)
RNA: GGGAGUUCUACAGUCCGACGAUCUGAGAGUUCAUUGAAAAUAUUUCUCCAUUUUCAGAUGAGAUGAGAUUUGUUGGGAAAUCUCUGUAACAACUUGGUCAUCUUGUGGGGAGAUAAACUCUCGGACUGUCCCAGAGACUCCUGCAACAGAGGAUUGAGCAUCA
B9: chr15:85967975:85967976:+_ENSMUSG00000035900_ENSMUST00000088931|mus_mus|motif|central (ssRNA)
RNA: GGGAGUUCUACAGUCCGACGAUCACAGAGCAUUUUAGGUUUAUUAAAUAAAAAUUAUAAUUUAUACAAGACUUUGUAUCGGAACAAGGUUUUCUUUUUUUAAAAAAAAAAGUGACAGAGGAUUUUUUUUCCUAUCAGUUCUUUCAACAGAGGAUUGAGCAUCA
B10: chr15:85967975:85967976:+_ENSMUSG00000035900_ENSMUST00000088931|mus_mus|FALSE|FALSE (ssRNA)
RNA: B9 RNA with G80U, G81A
B11: chr5:162868235:162868236:+_ENSG00000113328_ENST00000340828|hu_hu|motif|central (ssRNA)
RNA: GGGAGUUCUACAGUCCGACGAUCCCAACACACCUUCUCCAAUACAAUCUUUUCCAUUCUCAUCAAGUCUGAAACCGUAAACCGGUAUUGACUUAUUCGGAUCAAGUCAGUUGCCAAUGGGACAUUCCUUUCCUCUUCUAUUGACAACAGAGGAUUGAGCAUCA
B12: chr9:14812383:14812384:-_ENSMUSG00000031934_ENSMUST00000164273|mus_mus|mus_mus_mus_hu_True|28_108 (ssRNA)
RNA: GGGAGUUCUACAGUCCGACGAUCAUAGCUCAAGUAGAUACACGCUAACAGUAUAAUGAUGAGUGUCAGCAGGCGGCAGCUAAUGUACUUGAUGAUUAAAUUAUUAGAGUUCUUUUUUGUCUUCAAGUACUGCUCCACAAUUGGCAACAGAGGAUUGAGCAUCA
B13: chr2:160855017:160855018:-_ENSMUSG00000057133_ENSMUST00000039782|mus_mus|FALSE|FALSE (ssRNA)
RNA: GGGAGUUCUACAGUCCGACGAUCAUCCUUUUCCAGUUCUUCCAUUGUGGCCCAUUUACAAUGUAAAUAGGAAAAAUUUCUAUACUUAACGUAGAAAAGCUCUAGGUCGAAUGGAGGUUCUCCUGGGUGAACCUCCUGGACAGUCAACAGAGGAUUGAGCAUCA
B14: chr7:150915252:150915253:-_ENSG00000033050_ENST00000287844|hu_mus|FALSE|FALSE (ssRNA)
RNA: GGGAGUUCUACAGUCCGACGAUCCUUCCCUGCUCCAUUGGGUCCUACCAGAGCCACUCGUGUGUCAAGAUCAAUACCAAAUUCUAGAUUAUUGUAGAUGCAAGGCCCGUCUUUCGUAUAUUUGAAGCUCACGUUCUGCACCAUCAACAGAGGAUUGAGCAUCA
B15: chr2:78753848:78753849:+_ENSMUSG00000027011_ENSMUST00000028398|mus_mus|FALSE|FALSE (ssRNA)
RNA: GGGAGUUCUACAGUCCGACGAUCGUUAUCUCCUUUAGGCCCAGCACUGCAGUUAGGAGGAGGAUCAAGGGUUAUCUCUGCUAGCUCCUUCUGAAUUCUUUUAGCACUAGUGGAUAACUUAGCAGUCGUUUUGCUAGAGAGUUUCAACAGAGGAUUGAGCAUCA
B16: chr2:4828950:4828951:+_ENSMUSG00000026662_ENSMUST00000115019|mus_hu|motif|central (ssRNA)
RNA: GGGAGUUCUACAGUCCGACGAUCUAAAAUCUAGUUUUUCCCGAUAAAUUGUACUUUAGGCAAAACCCUCCCAACGCUUCGGAAAUAAUACUAAAAGGGGCAUCUGAUUAUACAAGAGCAAUUUAAAAAAUUAAAUAUUUAUUUCAACAGAGGAUUGAGCAUCA
B17: chr2:4828950:4828951:+_ENSMUSG00000026662_ENSMUST00000115019|mus_hu|FALSE|FALSE (ssRNA)
RNA: B16 RNA with G80U, G81A
B18: chr11:30747457:30747458:+_ENSMUSG00000040850_ENSMUST00000041231|mus_mus|motif|central (ssRNA)
RNA: GGGAGUUCUACAGUCCGACGAUCACCCUUAAAGAGGCAGAAACGCCGGGGACUAAACUUAUCUCUUCCUUUUCUGUCUUCGGAAGAUAGAAAUGUGAUUAACUGCUCAACAAACUUAGGAUCAGAAAAACGAUCAUAUAUAAUCAACAGAGGAUUGAGCAUCA
B19: chr11:43534790:43534791:+_ENSMUSG00000044950_ENSMUST00000129229|mus_mus|FALSE|FALSE (ssRNA)
RNA: GGGAGUUCUACAGUCCGACGAUCUCUGAUUUUCUCAUGUGUUCUCCAUUCAUUAAACAAGAAAAAUUAAGGGGUUUCAUACUAUGUAUUUAGCAAAGACAAGGAAAUCUGAAAUCUCUGUUAAGAAUUCAUGUUCCAUGCACCCAACAGAGGAUUGAGCAUCA
B20: chr1:39494447:39494448:+_ENSG00000168653_ENST00000372967|hu_mus|hu_hu_hu_mus_False|68_88 (ssRNA)
RNA: GGGAGUUCUACAGUCCGACGAUCGCACCGAGCGGCGUUCUUAUAGGGCUGUUCACCGCUUAGGAACGUCAACCAUCGGUCCAGGCUGAUGCCCAGCUUUUUCUGUAUGUCAAGGAAAGGCAUGGCUCUGCAGUGCCCUUGUCACAACAGAGGAUUGAGCAUCA
B21: chr14:76904540:76904541:+_ENSMUSG00000022010_ENSMUST00000022587|mus_hu|motif|central (ssRNA)
RNA: GGGAGUUCUACAGUCCGACGAUCAAAGAAAUUGAAAAAUGUCUCAGUUGGUAAACUCCUAGAUCCAUCGCCACUGGUCGGCACCAUUGGGAUUUCAUGCAAUUGCAGCCAAAAACACCCUCGUGGAAAAAAAGAGGGAACACCCAACAGAGGAUUGAGCAUCA
B22: chr10:1038518:1038519:+_ENSG00000107937_ENST00000545048|hu_hu|hu_hu_hu_mus_False|28_58 (ssRNA)
RNA: GGGAGUUCUACAGUCCGACGAUCCAGUCUGUCAUGGUAAUUCUGUUGAGUAAAUUUGACUUUUCUCAUAUAAAAAUGUCUAAUGCGAUGAAUUUGAUAAUGUUUAUGAAUAACGGUUGGAGUCUUUCGUUGAGUCUUGGAUAACAACAGAGGAUUGAGCAUCA

Molecular target: T1, UNK ZnF1-3
Experiment: nsRBNS (natural sequence RNA bind-n-seq); RBNS binding buffer (assumed for nsRBNS): 25 mM Tris pH 7.5, 150 mM KCl, 3 mM MgCl2, 0.01% Triton X-100, 500 ug/ml BSA, 20 U/ml SUPERase-In, 4 C; UNK is unkempt and MSI1 is Musashi-1; names of the RNAs are library labels; protein concentration not given here; high values mean tight binding

Row | Binder | binding signal [enrichment R]
1 | B1 | 0.675
2 | B2 | 1.35
3 | B3 | 3.38
4 | B4 | 0.925
5 | B5 | 0.785
6 | B6 | 0.484
7 | B7 | 0.392
8 | B8 | 0.344
9 | B9 | 7.03
10 | B10 | 4.57
11 | B11 | 0.785
12 | B12 | 1.06
13 | B13 | 0.614
14 | B14 | 1.41
15 | B15 | 1.05
16 | B16 | 4.08
17 | B17 | 6.73
18 | B18 | 0.632
19 | B19 | 0.874
20 | B20 | 0.613
21 | B21 | 1.75
22 | B22 | 1.2
